{"source": "the supplement of paper PMC11732987", "about": "“Enantioselective OTUD7B fragment discovery through chemoproteomics screening and high-throughput optimisation” (Communications Chemistry, 2025)", "assay_in_all_cases": "log2 ratio of Biotin-Ahx-Ub-VS probe labelling (fragment/DMSO); higher = less target engagement (more negative = stronger competition), active = hit call of the paper (q ≤ 0.05, log2 ratio ≤ -1)", "settings_in_all_cases": "compound concentration: 200 uM; treatment time: 3 h", "key": {"ALG13": {"target": "T1, ALG13 (UniProt Q9NP73)", "T1 sequence (whole entry)": "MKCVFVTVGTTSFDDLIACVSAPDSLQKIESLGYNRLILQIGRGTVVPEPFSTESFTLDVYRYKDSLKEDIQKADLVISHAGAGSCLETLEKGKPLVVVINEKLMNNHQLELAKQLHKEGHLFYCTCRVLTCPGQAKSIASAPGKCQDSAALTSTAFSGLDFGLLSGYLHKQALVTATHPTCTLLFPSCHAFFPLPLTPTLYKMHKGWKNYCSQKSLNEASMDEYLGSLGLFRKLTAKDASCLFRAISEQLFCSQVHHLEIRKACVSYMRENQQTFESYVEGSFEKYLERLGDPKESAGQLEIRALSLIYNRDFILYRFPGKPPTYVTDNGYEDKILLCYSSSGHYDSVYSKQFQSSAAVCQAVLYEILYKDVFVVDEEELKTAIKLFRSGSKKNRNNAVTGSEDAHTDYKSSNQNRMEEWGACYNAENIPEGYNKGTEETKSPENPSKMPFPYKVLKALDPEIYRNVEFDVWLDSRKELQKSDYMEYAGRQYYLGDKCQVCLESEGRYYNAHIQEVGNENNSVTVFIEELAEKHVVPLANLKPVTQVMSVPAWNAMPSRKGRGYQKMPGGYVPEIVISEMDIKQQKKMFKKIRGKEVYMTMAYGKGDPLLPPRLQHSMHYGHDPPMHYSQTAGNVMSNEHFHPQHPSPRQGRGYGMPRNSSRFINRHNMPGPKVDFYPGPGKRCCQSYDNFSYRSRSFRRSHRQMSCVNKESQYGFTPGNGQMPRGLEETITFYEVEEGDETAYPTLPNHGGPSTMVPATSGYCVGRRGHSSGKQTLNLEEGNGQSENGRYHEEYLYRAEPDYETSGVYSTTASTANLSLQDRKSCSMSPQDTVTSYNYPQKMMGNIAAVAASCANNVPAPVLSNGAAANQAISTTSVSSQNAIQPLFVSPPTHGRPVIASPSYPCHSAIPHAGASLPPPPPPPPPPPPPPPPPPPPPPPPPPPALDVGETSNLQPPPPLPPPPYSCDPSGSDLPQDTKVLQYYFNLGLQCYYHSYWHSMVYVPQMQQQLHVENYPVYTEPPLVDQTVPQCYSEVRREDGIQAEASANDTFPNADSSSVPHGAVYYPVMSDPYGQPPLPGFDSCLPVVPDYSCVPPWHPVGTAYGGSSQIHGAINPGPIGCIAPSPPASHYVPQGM", "in_short": "(§1)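 Fragment (200 µM) or vehicle was incubated for 3 h with triplicate HEK293T lysate samples of 495 µg, which were then treated with Biotin-Ahx-Ub-VS at 0.5 µM final for 1 h. Labelled DUBs were enriched on NeutrAvidin, digested with LysC and trypsin, and analysed by diaPASEF LC-MS/MS. Values are average log2 fragment/vehicle ratios from an unpaired t-test on global-median-normalised Spectronaut label-free quantities, using proteins with ≥2 unique peptides.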"}, "ATXN3": {"target": "ATXN3 (UniProt P54252)", "sequence (P54252 whole entry)": "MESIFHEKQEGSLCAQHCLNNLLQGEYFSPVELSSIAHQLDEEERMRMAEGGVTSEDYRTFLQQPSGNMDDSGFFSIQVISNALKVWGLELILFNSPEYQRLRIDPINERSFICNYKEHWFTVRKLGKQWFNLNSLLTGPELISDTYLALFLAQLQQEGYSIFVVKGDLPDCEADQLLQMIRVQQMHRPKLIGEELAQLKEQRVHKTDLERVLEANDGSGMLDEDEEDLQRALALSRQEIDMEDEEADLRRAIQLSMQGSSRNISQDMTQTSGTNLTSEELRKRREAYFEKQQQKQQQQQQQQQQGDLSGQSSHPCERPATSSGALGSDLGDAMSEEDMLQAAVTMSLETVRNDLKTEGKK", "in_short": "as §1"}, "BAP1": {"target": "T2, BAP1 (UniProt Q92560)", "T2 sequence (whole entry)": "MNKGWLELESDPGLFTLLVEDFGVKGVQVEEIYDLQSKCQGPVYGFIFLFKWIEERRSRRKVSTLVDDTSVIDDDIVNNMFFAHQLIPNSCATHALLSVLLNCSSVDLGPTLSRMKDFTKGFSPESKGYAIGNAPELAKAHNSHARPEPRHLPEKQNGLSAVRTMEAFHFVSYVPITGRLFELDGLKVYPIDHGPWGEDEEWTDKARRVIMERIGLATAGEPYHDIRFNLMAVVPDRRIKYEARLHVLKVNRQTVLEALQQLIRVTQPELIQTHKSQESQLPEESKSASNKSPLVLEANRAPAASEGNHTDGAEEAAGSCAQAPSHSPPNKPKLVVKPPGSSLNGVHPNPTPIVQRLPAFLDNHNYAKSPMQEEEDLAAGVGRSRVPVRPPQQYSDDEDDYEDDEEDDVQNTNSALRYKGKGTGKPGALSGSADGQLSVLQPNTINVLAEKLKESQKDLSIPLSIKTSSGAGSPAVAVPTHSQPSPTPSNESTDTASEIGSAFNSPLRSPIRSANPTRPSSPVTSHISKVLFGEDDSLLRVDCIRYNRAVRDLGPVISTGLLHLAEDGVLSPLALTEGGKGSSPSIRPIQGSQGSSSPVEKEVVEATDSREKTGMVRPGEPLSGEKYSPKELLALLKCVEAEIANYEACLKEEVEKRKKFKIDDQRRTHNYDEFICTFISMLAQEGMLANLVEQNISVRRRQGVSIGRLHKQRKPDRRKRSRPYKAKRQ", "in_short": "as §1"}, "EIF3F": {"target": "EIF3F (UniProt O00303)", "sequence (O00303 whole entry)": "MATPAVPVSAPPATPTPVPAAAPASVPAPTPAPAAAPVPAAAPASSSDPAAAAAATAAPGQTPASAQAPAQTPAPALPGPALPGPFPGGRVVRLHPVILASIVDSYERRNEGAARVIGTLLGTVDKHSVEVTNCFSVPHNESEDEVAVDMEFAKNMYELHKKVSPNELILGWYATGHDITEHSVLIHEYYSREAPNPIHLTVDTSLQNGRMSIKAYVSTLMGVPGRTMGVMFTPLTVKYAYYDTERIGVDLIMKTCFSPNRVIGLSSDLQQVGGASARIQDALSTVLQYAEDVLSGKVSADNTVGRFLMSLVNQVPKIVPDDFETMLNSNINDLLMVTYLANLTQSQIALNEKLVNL", "in_short": "as §1"}, "EIF3H": {"target": "EIF3H (UniProt O15372)", "sequence (O15372 whole entry)": "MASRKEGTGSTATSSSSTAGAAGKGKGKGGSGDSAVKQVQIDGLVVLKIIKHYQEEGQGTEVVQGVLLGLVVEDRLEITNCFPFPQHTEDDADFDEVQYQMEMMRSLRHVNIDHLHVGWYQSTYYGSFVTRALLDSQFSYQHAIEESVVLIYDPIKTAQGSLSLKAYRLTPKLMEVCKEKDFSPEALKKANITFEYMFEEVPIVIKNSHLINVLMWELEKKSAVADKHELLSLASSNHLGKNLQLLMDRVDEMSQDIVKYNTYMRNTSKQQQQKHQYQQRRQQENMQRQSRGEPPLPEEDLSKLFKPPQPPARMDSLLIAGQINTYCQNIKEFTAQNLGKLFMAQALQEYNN", "in_short": "as §1"}, "FAM105A": {"target": "T3, FAM105A (UniProt Q9NUU6)", "T3 sequence (whole entry)": "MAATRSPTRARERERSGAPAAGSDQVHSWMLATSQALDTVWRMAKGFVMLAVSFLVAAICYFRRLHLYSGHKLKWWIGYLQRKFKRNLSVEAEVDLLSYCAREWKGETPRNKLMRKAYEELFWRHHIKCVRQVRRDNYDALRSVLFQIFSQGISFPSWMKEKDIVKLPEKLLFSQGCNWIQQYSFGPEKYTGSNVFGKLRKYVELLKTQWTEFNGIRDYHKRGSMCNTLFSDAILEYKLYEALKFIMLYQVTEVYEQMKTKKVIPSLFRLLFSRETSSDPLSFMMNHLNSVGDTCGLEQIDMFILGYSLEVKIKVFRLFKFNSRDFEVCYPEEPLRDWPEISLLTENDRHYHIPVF", "in_short": "as §1"}, "OTUB1": {"target": "OTUB1 (UniProt Q96FW1)", "sequence (Q96FW1 whole entry)": "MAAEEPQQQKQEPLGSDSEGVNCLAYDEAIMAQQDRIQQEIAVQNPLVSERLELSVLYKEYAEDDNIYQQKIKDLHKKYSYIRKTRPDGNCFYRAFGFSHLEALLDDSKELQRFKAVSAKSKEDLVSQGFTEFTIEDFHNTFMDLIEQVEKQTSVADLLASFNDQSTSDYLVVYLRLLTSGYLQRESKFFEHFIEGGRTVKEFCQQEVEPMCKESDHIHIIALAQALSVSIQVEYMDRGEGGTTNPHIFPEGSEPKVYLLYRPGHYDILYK", "in_short": "as §1"}, "OTUD4": {"target": "T4, OTUD4 (UniProt Q01804)", "T4 sequence (whole entry)": "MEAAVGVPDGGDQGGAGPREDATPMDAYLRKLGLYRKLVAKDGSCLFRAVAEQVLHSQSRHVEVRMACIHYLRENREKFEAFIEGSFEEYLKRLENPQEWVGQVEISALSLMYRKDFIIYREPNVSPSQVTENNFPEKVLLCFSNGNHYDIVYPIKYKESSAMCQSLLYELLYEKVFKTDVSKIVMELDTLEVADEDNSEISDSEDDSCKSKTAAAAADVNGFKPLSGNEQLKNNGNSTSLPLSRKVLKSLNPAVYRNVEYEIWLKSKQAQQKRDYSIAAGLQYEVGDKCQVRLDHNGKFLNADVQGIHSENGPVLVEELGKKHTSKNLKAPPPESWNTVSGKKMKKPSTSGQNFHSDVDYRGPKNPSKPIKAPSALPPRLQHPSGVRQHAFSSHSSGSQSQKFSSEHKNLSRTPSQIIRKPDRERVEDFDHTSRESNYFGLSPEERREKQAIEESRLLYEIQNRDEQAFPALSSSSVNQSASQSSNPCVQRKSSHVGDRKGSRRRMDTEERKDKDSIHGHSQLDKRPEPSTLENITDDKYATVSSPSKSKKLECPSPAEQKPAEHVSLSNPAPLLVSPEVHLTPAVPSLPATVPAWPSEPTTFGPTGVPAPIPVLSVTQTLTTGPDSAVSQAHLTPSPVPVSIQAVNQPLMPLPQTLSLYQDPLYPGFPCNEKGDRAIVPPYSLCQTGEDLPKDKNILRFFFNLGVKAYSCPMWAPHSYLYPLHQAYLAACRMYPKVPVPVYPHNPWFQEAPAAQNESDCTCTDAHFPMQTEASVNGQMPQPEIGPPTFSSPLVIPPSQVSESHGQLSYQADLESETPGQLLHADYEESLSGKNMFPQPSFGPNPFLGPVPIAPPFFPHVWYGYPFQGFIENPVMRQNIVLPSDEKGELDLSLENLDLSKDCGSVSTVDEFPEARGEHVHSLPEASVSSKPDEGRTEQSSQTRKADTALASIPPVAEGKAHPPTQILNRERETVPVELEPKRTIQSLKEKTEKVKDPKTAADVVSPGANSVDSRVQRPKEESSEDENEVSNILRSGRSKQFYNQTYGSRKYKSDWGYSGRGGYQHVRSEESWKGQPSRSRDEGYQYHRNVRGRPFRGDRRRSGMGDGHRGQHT", "in_short": "as §1"}, "OTUD5": {"target": "T5, OTUD5 (UniProt Q96G74)", "T5 sequence (whole entry)": "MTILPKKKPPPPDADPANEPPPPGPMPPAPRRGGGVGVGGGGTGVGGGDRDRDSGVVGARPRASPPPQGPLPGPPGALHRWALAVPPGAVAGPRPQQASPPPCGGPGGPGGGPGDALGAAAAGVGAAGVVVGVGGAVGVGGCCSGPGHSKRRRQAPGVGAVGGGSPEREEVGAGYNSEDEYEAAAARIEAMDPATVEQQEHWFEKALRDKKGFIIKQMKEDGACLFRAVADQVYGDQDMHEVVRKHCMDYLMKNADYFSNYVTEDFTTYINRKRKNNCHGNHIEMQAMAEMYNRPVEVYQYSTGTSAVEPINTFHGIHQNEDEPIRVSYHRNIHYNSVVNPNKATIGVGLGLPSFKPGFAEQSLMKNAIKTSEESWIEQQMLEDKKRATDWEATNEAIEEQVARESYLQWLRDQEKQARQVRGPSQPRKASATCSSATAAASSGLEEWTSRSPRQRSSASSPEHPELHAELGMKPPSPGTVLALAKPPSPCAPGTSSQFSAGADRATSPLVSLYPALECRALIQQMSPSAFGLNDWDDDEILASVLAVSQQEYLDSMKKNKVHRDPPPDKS", "in_short": "as §1"}}, "note": "Values without a mark were called inactive."}
{"smiles": "O=C(CCl)NCc1ccc2c(c1)OCO2", "values": [{"measurement": "log2 ratio of Biotin-Ahx-Ub-VS probe labelling", "setting": "ALG13", "value": 0.0126}, {"measurement": "log2 ratio of Biotin-Ahx-Ub-VS probe labelling", "setting": "ATXN3", "value": 0.173}, {"measurement": "log2 ratio of Biotin-Ahx-Ub-VS probe labelling", "setting": "BAP1", "value": "-3.05 (active)"}, {"measurement": "log2 ratio of Biotin-Ahx-Ub-VS probe labelling", "setting": "EIF3F", "value": -0.126}, {"measurement": "log2 ratio of Biotin-Ahx-Ub-VS probe labelling", "setting": "EIF3H", "value": -0.0114}, {"measurement": "log2 ratio of Biotin-Ahx-Ub-VS probe labelling", "setting": "FAM105A", "value": -0.111}, {"measurement": "log2 ratio of Biotin-Ahx-Ub-VS probe labelling", "setting": "OTUB1", "value": -0.278}, {"measurement": "log2 ratio of Biotin-Ahx-Ub-VS probe labelling", "setting": "OTUD4", "value": -0.266}, {"measurement": "log2 ratio of Biotin-Ahx-Ub-VS probe labelling", "setting": "OTUD5", "value": 0.0579}]}
